Assay results taken from the supplement of paper PMC8253809.

Experiments:
Experiment in all cases: growth inhibition (% activity, log2 RLU normalised to DMSO / staurosporine); higher = more growth inhibition
Details in all cases: 33 µM
DIPGX29 = test system: DIPGX29 (H3.3 K27M diffuse intrinsic pontine glioma line)
Outline: (§1)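 Approved drugs were tested in triplicate at a single final concentration of about 33 μM for 7 days at 37 °C, 5% CO2, on pHGG cell lines and H9-derived neural stem cells. Readout was CellTiter-Glo luminescence, log2-transformed and scaled per plate to % activity between solvent and positive control wells. The median over replicates gives the growth-inhibition value.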

DIPGX37 = test system: DIPGX37 (H3.3 K27M diffuse intrinsic pontine glioma line)
Outline: as §1

DIPGX7 = test system: DIPGX7 (H3.3 K27M diffuse intrinsic pontine glioma line)
Outline: as §1

DIPGX9 = test system: DIPGX9 (diffuse intrinsic pontine glioma line)
Outline: as §1

HGGX39 = test system: HGGX39 (paediatric high-grade glioma line)
Outline: as §1

HGGX6 = test system: HGGX6 (H3.3 G34R paediatric high-grade glioma line)
Outline: as §1

HNSC = test system: HNSC
Outline: as §1

SUDIPGIV = test system: SUDIPGIV (diffuse intrinsic pontine glioma line)
Outline: as §1

SUDIPGVI = test system: SUDIPGVI (diffuse intrinsic pontine glioma line)
Outline: as §1

SUDIPGXIII = test system: SUDIPGXIII (diffuse intrinsic pontine glioma line)
Outline: as §1

Row | SMILES | growth inhibition (DIPGX29) | growth inhibition (DIPGX37) | growth inhibition (DIPGX7) | growth inhibition (DIPGX9) | growth inhibition (HGGX39) | growth inhibition (HGGX6) | growth inhibition (HNSC) | growth inhibition (SUDIPGIV) | growth inhibition (SUDIPGVI) | growth inhibition (SUDIPGXIII)
1 | CCOC(=O)O[C@]1(C(=O)OCCl)CC[C@H]2[C@@H]3CCC4=CC(=O)C=C[C@]4(C)[C@H]3[C@@H](O)C[C@@]21C | 1.63% | 4.19% | 2.28% | 3.44% | 2.53% | 2.56% | 1.32% | -2.17% | 3.04% | -2.19%
2 | Cc1ncc([N+](=O)[O-])n1CC(C)O (stereo unspecified) | -2.47% | -0.804% | -1.3% | 0.505% | -1.86% | 0.138% | -4.53% | -1.52% | -0.382% | 
3 | CC1(C)S[C@@H]2[C@H](NC(=O)Cc3ccccc3)C(=O)N2[C@H]1C(=O)O | -0.211% | 1.76% | 0.712% | 0.921% | 2.76% | 0.0221% | 1.53% | 0.754% | 0.396% | 
4 | O[C@@H]1CO[C@H]2[C@@H]1OC[C@@H]2O | -2.46% | 0.0638% | -2.43% | -0.699% | 0.692% | 0.785% | -3.92% | -2.68% | -0.216% | 
5 | C=C(c1ccc(C(=O)O)cc1)c1cc2c(cc1C)C(C)(C)CCC2(C)C | 8.85% | -3.45% | 11% | 10.4% | 12.4% | 9.38% | 14.6% | 6.25% | 9.87% | 
6 | N=C(N)c1ccc(N=NNc2ccc(C(=N)N)cc2)cc1 | -2.11% | -3.98% | -0.967% | -1.13% | 7.13% | 4.38% | -4.44% | 15.4% | 0.511% | 
7 | C[C@@H](O)[C@H]1C(=O)N2C(C(=O)OCOC(=O)C(C)(C)C)=C(SC3CN(C4=NCCS4)C3)[C@H](C)[C@H]12 | -0.211% | 2.3% | 0.926% | 0.809% | 1.15% | 0.471% | -0.363% | -0.736% | 2.12% | 
8 | CC[N+](CC)(CC)CCOc1cccc(OCC[N+](CC)(CC)CC)c1OCC[N+](CC)(CC)CC | 2.95% | 4.13% | 2.35% | 3.16% | 2.47% | 0.26% | 1.9% | -0.653% | 3.43% | -2.39%
9 | Cc1c(O)c(=O)ccn1C | -0.259% | -0.497% | -0.173% | 1.03% | 0.26% | 1.77% | -3.85% | -2.04% | 0.573% | 
10 | Cc1onc(-c2ccccc2)c1-c1ccc(S(N)(=O)=O)cc1 | 0.8% | 1.05% | 0.883% | 0.672% | 3.67% | 2.37% | -0.462% | -2.73% | 2.54% | 
11 | CCCCCCCN(CC)CCCC(O)c1ccc(NS(C)(=O)=O)cc1 (stereo unspecified) | -0.358% | 0.859% | 2.25% | 1.97% | 2.78% | 0.985% | -2.1% | 0.633% | 1.61% | 
12 | CCCc1nc(C)c2c(=O)nc(-c3cc(S(=O)(=O)N4CCN(CC)CC4)ccc3OCC)[nH]n12 | -1.2% | -1.39% | -0.617% | 0.618% | 1.97% | 2.02% | -2.13% | 0.711% | 0.112% | 
13 | Cc1ccc(S(=O)(=O)NC(=O)NN2CCCCCC2)cc1 | -1.75% | 0.973% | -0.7% | -1.05% | 0.24% | 1.06% | -3.09% | -2.7% | -0.0433% | 
14 | C#C[C@]1(O)CC[C@H]2[C@@H]3CCC4=CC(=O)CC[C@@H]4[C@H]3CC[C@@]21C | -0.22% | 3.5% | 1.4% | 2.42% | 4.07% | 7.23% | 6.68% | -0.735% | 0.661% | 
15 | CCC(C)n1ncn(-c2ccc(N3CCN(c4ccc(OCC5COC(Cn6cncn6)(c6ccc(Cl)cc6Cl)O5)cc4)CC3)cc2)c1=O (stereo unspecified) | -0.782% | 1.27% | 1.59% | 1.24% | 4.33% | 1.37% | 7.95% | 1.44% | 1.98% | 
16 | CN(Cc1cnc2nc(N)nc(N)c2n1)c1ccc(C(=O)N[C@@H](CCC(=O)O)C(=O)O)cc1 | 1.2% | 1.21% | 2.57% | 0.922% | 3.95% | 1.8% | 2.32% | -0.562% | 3.38% | 0.468%
17 | N#CC1(c2ccc(NC(=O)c3cccnc3NCc3ccncc3)cc2)CCCC1 | 1.93% | -3.69% | 2.91% | 3.39% | 8.17% | 4.45% | 1.96% | 7.08% | -1.37% | 
18 | CC(C)n1c(/C=C/[C@@H](O)C[C@@H](O)CC(=O)O)c(-c2ccc(F)cc2)c2ccccc21 | 4.64% | 0.671% | 6.29% | 6.39% | 18.7% | 10.2% | 26.9% | 26.2% | 0.023% | 3.96%
19 | Clc1ccc(CCC(Cn2ccnc2)Sc2c(Cl)cccc2Cl)cc1 (stereo unspecified) | 5.06% | 1.97% | 3.57% | 4.57% | 13.2% | 10.2% | 10.2% | 13.5% | 4.83% | 11.4%
20 | CCN(CC)CCCC(C)Nc1ccnc2cc(Cl)ccc12 (stereo unspecified) | 2.54% | 3.91% | 3.48% | 2.75% | 2.84% | 2.74% | 2.95% | 1.72% | 2.6% | 0.0881%
21 | O=C([O-])c1ccccc1O.[Na+] | 1.02% | 2.5% | 2.56% | 1.21% | 1.15% | -1.22% | 28.2% | 1.6% | -4.02% | 0.791%
22 | CC[C@H](C)C(=O)O[C@H]1CCC=C2C=C[C@H](C)[C@H](CC[C@@H]3C[C@@H](O)CC(=O)O3)[C@H]21 | 3.29% | -2.48% | 9.34% | 3.1% | 21.1% | 12.9% | 47.3% | 15.3% | -4.05% | 28.8%
